Only a selection was taken, and hits are over-represented in it overall.
KDM5B inh: blocks human KDM5B histone demethylase activity | Q9UGL1 | KDM5B demethylase, FDH-coupled NADH fluorescence (FDH is formaldehyde dehydrogenase) | Potency, µM (top dose mostly 57.7 µM), actives largely listed as inhibitors | 220,000 tested, 2.6% active | AID 1347165; active = well fitted inhibition curve with a large enough effect; note: 0% is about no effect; nearly all actives have a fitted effect of over 70% in size
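Compound dilutions met 200 nM (final) KDM5BΔAP for 10 min at room temperature before substrate addition. The substrate mix held 12.5 µM H3K4me3 with cofactors 25 µM α-ketoglutarate and 50 µM Fe²⁺. NADH signal gain over 30 min defined activity.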
Starred values were filed as active, the others as inactive; i = inactive. Potency is the fitted concentration of half-maximal effect.

SMILES	KDM5B inh
Cc1nc(CN2CC3(CCN(C)C3)c3cc(C(=O)NCc4cccs4)ccc32)cs1 (configuration not stated)	35.5µM*
CCc1ccc2occ(CC(=O)N(Cc3ccc(F)cc3)C3CCS(=O)(=O)C3)c2c1 (configuration not stated)	i
Cc1nc(N2CCCCC2)ncc1C(=O)N[C@H]1[C@H]2CCO[C@H]2[C@@H]1N(C)C	22.4µM*
COc1ccc(Cc2nc3nccc(-c4cccnc4)n3n2)cc1	i
N#Cc1cccc(-c2cn3c(n2)N(C(=O)C2CCCO2)CCC3)c1 (configuration not stated)	31.6µM*
COc1ccc(OCc2cc(C(=O)N3CCN(CC4CC4)CC3)n[nH]2)c(Cl)c1	i
CCc1nc(-c2c3n(c(=O)n(Cc4ccccc4F)c2=O)CCCC3)no1	i
CN[C@@H](C)C(=O)N1CC[C@H](NC(=O)c2ccncc2)C[C@H]1C(=O)N[C@@H](Cc1ccc(OC)cc1)C(N)=O	i
O=C1CC2(CCN(Cc3cccc4ccccc34)CC2)Oc2ccccc2N1	i
COCCN1CC2(CCCN(C(=O)c3ccc(C)n(C)c3=O)C2)CCC1=O (configuration not stated)	i
O=Cc1ccc(-c2cccc(Cl)c2)cc1	31.6µM*
Clc1ccc(CNc2ncncc2-c2nc(-c3ccccc3)no2)cc1	i
CC1(C)CC(NC(=S)NCCc2ccccc2)CC(C)(C)N1	i
O=C(c1c[nH]c2ccccc12)C(Sc1ncc(C(F)(F)F)cc1Cl)c1ccccc1 (configuration not stated)	i
Cc1nc(-c2ccc(Cl)cc2)sc1C(=O)NC1C=CS(=O)(=O)C1 (configuration not stated)	i
CCn1nccc1C(=O)NCC1Cn2cccc2C(=O)N1C (configuration not stated)	i
Cc1ccc(S(=O)(=O)c2nnn3c2nc(NCCCOC(C)C)c2ccccc23)cc1	i
CCCCNC(=S)NC1CCC(NC(=S)NCCCC)CC1 (configuration not stated)	i
CCCCn1c(N)c(N(C)C(=O)Cn2c(C)nc3ccccc32)c(=O)[nH]c1=O	i
COC(=O)C1CCN(C(=O)Cn2nc(-c3cccs3)c3ccccc3c2=O)CC1	i
CC(NC(=O)c1ccc(Cl)o1)c1ccc(S(N)(=O)=O)cc1 (configuration not stated)	i
Cn1cccc1CN1CCCC2(C1)C(=NC1CCCC1)NC(=O)N2c1cc(F)cc(F)c1 (configuration not stated)	i
O=c1oc2ccccc2c(N2CCCC2)c1NS(=O)(=O)c1ccc(F)cc1	i
COc1ccc(CC(=O)N[C@H](C)c2onc(C)c2C(=O)O)cc1	i
CCCc1noc(-c2ccn3c(CNC(=O)Cc4ccccc4OC)nnc3c2)n1	17.8µM*
SMILES	KDM5B inh
COc1ccc2cc(C(=O)N3CCC(C(=O)N4CCCC4)CC3)[nH]c2c1	i
Cc1nc2ncccn2c1C(=O)N1CCC(c2[nH]ncc2-c2ccccc2)CC1	28.2µM*
CC(C)c1cc(C(=O)Nc2ccc(F)cc2)nn1C1CCS(=O)(=O)C1 (configuration not stated)	i
CN1CCN(c2ccc3ncc(Nc4ccc(OC(F)(F)F)cc4)n3n2)CC1	31.6µM*
Cc1cc(C2CCCN2Cc2coc(-c3cccc(Cl)c3)n2)on1 (configuration not stated)	i
Cc1ccc(CNC(=O)CCc2ncc(-c3c(F)cccc3F)o2)cc1	i
COc1ccc2[nH]c(C(=O)NCC(=O)N3CCCCCNC(=O)CC3c3ccccc3)cc2c1 (configuration not stated)	28.2µM*
Cc1cccc(C(=O)NC2CCN(c3cnn(C)c(=O)c3)CC2)c1	i
O=C(CSCc1nc2ccccc2s1)NC1CCCCC1	i
Cc1ccccc1-c1cc(C(=O)NCCc2cnc[nH]2)c2c(c1)N(C)CCO2	35.5µM*
Cn1nc(C(=O)N2CC(C)(C)C(C)(O)C2)cc1-c1cccs1 (configuration not stated)	i
CCn1nc(C)c(-c2cc(C(=O)N3CCc4nc5cc(-c6ccccc6)[nH]n5c(=O)c4C3)no2)c1C	i
CCC1Oc2ccccc2N(CC(=O)NC2CCCCC2)C1=O (configuration not stated)	i
COCC(=O)N1CCc2nc(-c3ccc(Cl)cc3)nc(-c3ccccc3)c2C1	i
CN1Cc2cccn2CC1CNC(=O)c1ccco1 (configuration not stated)	28.2µM*
CNC(=O)c1ccc2ccnn2c1	35.5µM*
Cc1ccc(NS(=O)(=O)c2ccccc2)c(=O)n1CC(=O)N1CCN(CC(C)C)CC1	i
CCOP(=O)(OCC)c1nc(Cc2ccc(OC)cc2)oc1NCc1ccco1	i
COc1ccccc1-n1cnnc1SC(C)C(=O)c1ccc(F)cc1 (configuration not stated)	i
COc1ccc(-c2nc(-c3c(C)noc3C)cc3cc(C(C)C)oc23)cn1	28.2µM*
CN(C)C(=O)c1nc(-c2ccc(S(C)(=O)=O)cc2)c2ccccn12	i
CCC(=O)N1CCc2c(sc3ncnc(NCc4ccccn4)c23)C1	28.2µM*
CCn1c(SC(C)C(=O)Nc2ccnn2C(C)C)nnc1C1CC1 (configuration not stated)	i
c1cc(-c2cc3c(ccn3Cc3ccncc3)c(N3CCOCC3)n2)c2cc[nH]c2c1	20µM*
CC(C)OC(=O)C1=C(N)Oc2c(oc(CO)cc2=O)C1c1ccc(F)cc1F (configuration not stated)	i
SMILES	KDM5B inh
COc1ccc(Cc2nc3nccc(-c4ccncc4)n3n2)cc1	i
O=C(NCc1cccnc1OCc1ccccc1)Nc1nnc(C2CC2)s1	i
CC(=O)NC(C(=O)O)=C(Cl)Cl	i
O=C(CCNc1c(-c2cccc(F)c2)nc2cnccn12)N1CCCC1	28.2µM*
CC(C)c1noc(-c2cn(C3CCN(C(=O)Cc4ccc(F)cc4)CC3)nn2)n1	i
O=C(CCCc1ccccc1)NC1CCN(c2cc(-c3ccccc3)[nH]n2)CC1	i
CN1CCC(C(=O)N2Cc3ccccc3CC3(CCCN(CC4CCOCC4)C3)C2)CC1 (configuration not stated)	i
O[C@@H]1C[C@@H](c2nc(-c3ccccn3)no2)N(Cc2cc3ccccc3o2)C1	31.6µM*
O=C(N[C@@H]1CN(C(=O)Nc2ccccc2)CCC[C@H]1O)c1ccc(OCc2ccccc2)cc1	i
O=C(NCC1Cn2cccc2CN1Cc1ccccc1)C1CC1 (configuration not stated)	28.2µM*
Cc1ccc(CN2CCN(C(=O)C3Cn4cccc4C(=O)N3Cc3cccnc3)CC2)cc1 (configuration not stated)	i
CCCS(=O)(=O)N[C@@H]1CN(Cc2ccncc2)C[C@H]1CN(C)C	i
C=CCNC(=O)c1ccn2nccc2c1	i
Cc1ccc(C(=O)N[C@@H]2CN(c3ccncn3)C[C@H]2CN(C)C)s1	i
Cc1ccc(OCc2nc3c4c(ncn3n2)Oc2cc(O)ccc2C4c2ccccc2)cc1 (configuration not stated)	i
Cn1cc(-c2cnc3[nH]cc(CC(=O)N4CCCC4)c3c2)cn1	i
CC(=O)c1ccc(NC(=O)c2cc3ncccn3n2)cc1	i
CCc1nc(C)c(C(=O)N[C@H]2COC[C@H]2Cc2cc(C)no2)s1	i
CC(NC(=O)CSc1cc(F)ccc1F)c1nc2ccccc2[nH]1 (configuration not stated)	i
CC(=O)c1ccc(S(=O)(=O)N2CCN(C(=O)c3cc(C)no3)CC2)cc1	i
CC(C)CNC(=O)C1(CCO)CCN(c2ncccn2)C1 (configuration not stated)	25.1µM*
COc1ccccc1N1CCN(CC[C@H]2CN(C(=O)C3CC3)CC[C@H]2CC(=O)O)CC1	i
Cc1onc(-c2ccccc2)c1C(=O)NC(C)CCc1ccccc1 (configuration not stated)	i
COc1cc(N2CC(C(=O)O)CC2=O)cc(OC)c1OC (configuration not stated)	i
O=C(Cc1cccs1)NCC12CC3CC(CC(C3)C1)C2	i
CN1CCN(C(=O)N2Cc3ccccc3OC3(CCN(C(=O)N(C)C)CC3)C2)CC1	i
Cc1cccc(-c2noc(CCCC(=O)N3CCC4(CC(=O)NC4=O)C3)n2)c1 (configuration not stated)	i

Source: PubChem (National Center for Advancing Translational Sciences (NCATS))
